Assay outcomes from PubChem.
Hits are enriched below; roughly 3.2% of the tested compounds scored in any of these assays.
MARV entry inh – blocks Marburg virus binding to or entry into cells | hit rate 1.8% among 300,000 | AID 540276 | Marburg virus pseudotyped entry inhibition, cell reporter | Potency, µM (highest dose often 37.8 µM), inactives show at the top dose activity change, negative = inhibition, usual class: inhibitors; calls by dose curve; tested in HEK293 cells
Vaccinia mCherry – inhibitors of vaccinia virus infection (mCherry reporter signal) | Vaccinia virus mCherry reporter infection, fluorescence | Potency, µM (titrated, usually from 36.5 µM), for inactives: at the top dose activity change, negative = inhibition, usual class: inhibitors | hit rate 0.63% among 310,000 | AID 720579; calls by dose curve; tested in A549 cells; note: nearly all actives have a fitted effect of over 35% in size
FMDV inh – foot and mouth disease virus antiviral activity. FMDV antiviral cell-based qHTS. Potency, µM (highest dose often 57.9 µM), without a hit: at the top dose activity change, negative = inhibition, most hits filed as inhibitors. hit rate 1.2% among 410,000. AID 1159524; calls by dose curve; tested in HEK293T cells; note: read-out not given here; nearly all actives have a fitted effect of over 45% in size
Lassa entry inh – inhibitors of Lassa virus binding or cell entry | Lassa virus pseudotype entry inhibition, cell reporter | Potency, µM (top dose mostly 37.9 µM), for inactives: top-dose activity change, negative = inhibition, usual class: inhibitors | hit rate 1.2% among 300,000 | AID 540256; calls by dose curve; tested in HEK293 cells; note: nearly all actives have a fitted effect of over 50% in size
VACV Venus inh – inhibitors of vaccinia virus (Venus reporter); Vaccinia virus Venus reporter expression, fluorescence; Potency, µM (highest dose often 36.5 µM), for the others: at the highest dose activity change, negative = inhibition, usual class: inhibitors; hit rate 0.46% among 330,000; calls by dose curve; tested in A549 cells; note: nearly all actives have a fitted effect of over 30% in size
* = called active by the depositor; i = inactive; u = inconclusive; x = no result given; ! = a repeat was not active; [ ] = another dose, or the depositor's remark. % is set by controls: 0 for no effect and ±100 for the full control effect; potency is the fitted concentration of half-maximal effect.

SMILES	MARV entry inh	Vaccinia mCherry	FMDV inh	Lassa entry inh	VACV Venus inh
CC(Nc1oc(-c2ccccc2)nc1C(C)(C)C)c1ccccc1 (stereo not given)	-5%[14.2 µM]	x	x	u	x
Cc1ccccc1-c1cc(C(=O)NCc2cccc(Br)c2)nn1CC1CC(c2cccc([N+](=O)[O-])c2)=NO1 (stereo not given)	x	u	-7%	x	-11%
COc1cccc(NC(=O)CSc2nc3ccccc3nc2N2CCOCC2)c1	u	i	-19%	7.1µM*	-15%
CCc1c(C)sc(NC(=O)C2CC2c2ccccc2)c1C(N)=O (stereo not given)	3.3µM*	x	9%	2.9µM*	x
O=C(CSc1nnc(-c2ccc(OC(F)F)cc2)o1)N1CCOCC1	2%	16µM*	x	28%	u
Cc1ccc(C2CC(=O)c3cnc(N4CCN(c5ccccc5)CC4)nc3C2)cc1 (stereo not given)	5%	x	-3%	-13%	x
CCOC(=O)N/N=C1/C[C@@H](O)[C@@H](O)[C@@H]2[C@@H]3C(=O)N(C4CCCCC4)C(=O)[C@H]3CC[C@@H]12	20%[14.2 µM]	x	x	x	x
O=C(Cn1ncc2c3ccccc3n(Cc3ccc(F)cc3)c2c1=O)N1CCC2(CC1)OCCO2	14µM*	x	u	u	-26%
CC(=O)c1ccc(N(C(=O)CNC(=O)c2ccco2)C(C(=O)NC2CCCC2)c2ccncc2)cc1 (stereo not given)	-12%[46.1 µM]	2%	-6%	3%	1%
C=C1C(=O)OC2CC1C(O)CC(C)=CCCC(C)=CC(O)CC2C (stereo not given)	4µM*	u	7.9µM*	u	11µM*
CCCc1nn2c(=O)cc(COC(=O)c3ccccc3NC(=O)COc3ccccc3F)nc2s1	x	-17%	u	3%[46.1 µM]	-19%
CN1c2ccccc2C(C)(C)C12C=Nc1c(cc(N3CCOCC3)c3ccccc13)O2 (stereo not given)	u	-15%	u	u	-18%
Cc1ccccc1NC1=C/C(=N\S(=O)(=O)c2cccs2)c2ccccc2C1=O	3.7µM*	x	10µM*	u	x
COC(=O)C1=C(C(=O)OC)[C@@H]2N(Cc3ccccc3)c3ccccc3[C@@]23C[C@@H](C(=O)OC)N(C(C)=O)C3=N1	x	u	0%	x	-18%
COc1ccc(NC(=O)C2C3C=CC4(O3)C2C(=O)N(CCN2CCCCC2)C4C(=O)NC2CCCC(C)C2C)cc1 (stereo not given)	5µM*	-23%	-17%	16%[46.1 µM]	-28%
COc1cc(CNCc2cccs2)ccc1OCC(=O)NC(C)(C)C	9.2µM*	-24%	-15%	-3%	-12%
Cc1ccccc1-c1nc(CS(=O)(=O)CC(=O)N2CCN(c3ccccc3)CC2)c(C)o1	-14%[46.1 µM]	-21%	u	-22%[46.1 µM]	-18%
COc1cc(/C=C2\SC(=S)N(CCC(=O)N3CCN(C)CC3)C2=O)cc(OC)c1OC	u	-20%	-24%	-29%[46.1 µM]	19%
CC1CCC[C@H](O)CCCCCc2cc(O)cc(O)c2C(=O)O1 (stereo not given in full)	-29%	-10%	35µM*	1%	-26%
O=C1C=C(NC2=CC3OC(c4ccccc4)OCC3OC2=O)CCC1 (stereo not given)	u	u	18µM*	10µM*	u
COc1cc(/C=C/C(=O)c2ccc(C)c([N+](=O)[O-])c2)cc(OC)c1O	u	u	14µM*	-26%	-23%
O=C(NC(Nc1nc2ccc([N+](=O)[O-])cc2s1)(C(F)(F)F)C(F)(F)F)c1ccccc1Cl	u	x	2.5µM*	1.6µM*	x
O=C(CN1CCC(C(O)(c2ccccc2)c2ccccc2)CC1)Nc1cc(Cl)ccc1Cl	u	-15%	x	8.2µM*	-3%
COCc1c(C(=O)OCc2nc(N)nc(Nc3ccccc3C)n2)oc2ccccc12	23µM*	x	-5%	u	x
COc1ccc2oc(/C=C/N(C)C)c(C(=O)c3ccc(Cl)cc3)c2c1	21µM*	x	-3%	u	x
SMILES	MARV entry inh	Vaccinia mCherry	FMDV inh	Lassa entry inh	VACV Venus inh
CSc1ncccc1C(=O)NCC1Cc2cc(F)cc(-c3cncnc3)c2O1 (stereo not given)	x	-12%	-22%	x	-2%
Cc1noc(C)c1COC(=O)c1cccc(S(=O)(=O)N2CCCCCC2)c1	8.9µM*	u	u	u	u
CCn1cc2nc(SCc3ccccc3F)n(Cc3ccc(C)cc3)c(=O)c2n1	x	-29%	-18%	u	-19%
COc1ccc(CCNC(=O)c2ccc([N+](=O)[O-])cc2Cl)cc1OC	-30%	-10%	-20%	6%	-12%
NC(=O)CNCCC(c1ccccc1)c1ccccc1	11µM*!	-19%	-9%	-2%	-15%
CCN(CC)c1nc2c(c(=O)n(C)c(=O)n2C)n1CCCc1ccccc1	x	x	-26%	x	x
Cc1cc(C)nc(NC(=O)c2c(F)c(F)c(F)c(C(=O)Nc3cc(C)cc(C)n3)c2F)c1	x	x	25µM*	x	x
CCCC(=O)N1CCC1(C)C(=O)NS(=O)(=O)c1cccc(C)c1 (stereo not given)	x	9%	-25%	x	8%
O=c1[nH]c2ccc(Cl)cc2c(-c2ccccc2)c1N1CCN(c2ccccn2)CC1	2.3µM*	-5%	8%	u	-18%
